# Reference: PubChem BioAssay (NCI)
# Several values for one entry are separate records, joined by “and”; a condition that tells them apart may be missing. Equal values may be shown once. Compounds without any hit were thinned out: in the full panel of roughly 83,000, 20% have a hit.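 Single-dose data. Exposure time 48 hours. Values below 10 considered active.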 A structure can be active in one record and inactive in another. Activity calls are given as the source filed them.
# System: MDA-MB-468 breast
# Experiment: NCI-60 one-dose screen, 48 h (100 = growth as untreated, 0 = no growth, -100 = all killed)
# Settings: 10 µM unless noted
row,Structure (SMILES),growth
1,Cc1c[nH]c(=O)n(Cc2nnc(CCC(=O)c3nc4ccccc4[nH]3)o2)c1=O,-1.54% (active)
2,COc1cc(-c2nc3c(ncc4ccc(=O)n(-c5ccccc5)c43)s2)cc(OC)c1OC,47.3% (inactive)
3,CC1=C(C)C(=O)C(Nc2cccc(C(=O)OC(C)(C)C)c2)=C(Cl)C1=O,-23.6% (active)
4,COc1ccc(/C=C/C(=O)c2c(C)nc3ccccc3c2/C=C/c2ccccc2)cc1O,40.1% (inactive)
5,CCN(CC)CCn1c(=N)n(CC(O)c2ccc(Cl)c(Cl)c2)c2ccccc21 (stereo not given),21% (inactive)
6,O=C(CC(O)c1ccncc1)c1ccccc1 (stereo not given),-50.3% (active)
7,O=C(CSc1nc2sc3c(c2c(=O)n1-c1ccccc1)CCCCC3)N/N=C/c1ccc(F)cc1,-3.84% (active)
8,COc1ccc(/C=C/C(=O)C(=O)/C=C/c2ccc(OC)c(OC)c2)cc1OC,20.1% (inactive)
9,C[C@H]1[C@H]2C3=CC[C@@H]4[C@@]5(C)C/C(=C/c6ccco6)C(=O)C(C)(C)[C@@H]5CC[C@@]4(C)[C@]3(C)CC[C@@]2(C(=O)N2CCOCC2)CC[C@@H]1C,59.5% (inactive)
10,NC(N)=Nc1ccc(Oc2cccc(NC(N)=Nc3ccc(I)cc3F)c2)cc1,35.5% (inactive)
11,O=C(NCCNc1nccc(-c2c(-c3cccc(O)c3)nc3sccn23)n1)Nc1cc(C(F)(F)F)cc(C(F)(F)F)c1,57.8% (inactive)
12,CCCCn1c(=O)c2c(nc(NCCc3ccc(O)c(O)c3)n2CCC)n(CCCC)c1=O,82.2% (inactive)
13,CC(=O)O[C@H]1CC[C@]2(C)[C@H]3CC=C4[C@@H]5CC(C)(C)CC[C@]5(C(=O)NCCNCCN)CC[C@@]4(C)[C@]3(C)CC[C@H]2C1(C)C,-78.2% (active)
14,COc1cc(C2CC(C3C(=O)N(C)C(=O)N(C)C3=O)=NN2c2cc(Cl)cc(Cl)c2)cc(OC)c1OC (stereo not given),84.5% (inactive)
15,O/N=C1\CCC2CCCCC2C1 (stereo not given),105% (inactive)
16,COc1ccc2c(c1)c(CC(=O)[Se]CC(=O)O)c(C)n2C(=O)c1ccc(Cl)cc1,86.9% (inactive)
17,Cc1ccc(CS/C(=C\c2ccc([N+](=O)[O-])cc2)C(=O)c2ccc(F)cc2)cc1,81.1% (inactive)
18,O=c1[nH]c(=S)[nH]c(O)c1/C=C1\C=Nc2ccccc21,103% (inactive)
19,CCCCCCCCCc1ccc(OCCOCCOCCOCCOCCOCCOCCOCCOCCO)cc1,-11.7% (active)
20,c1ccc(-c2n(Cc3ccc4ccccc4c3)c3c4ccccc4c4ccccc4c3[n+]2Cc2ccc3ccccc3c2)cc1,-75.5% (active)

row,Structure (SMILES),growth
1,CNC(=O)c1cn(C2CC2)c2cc(N3CCN(C(=O)c4cc(OC)c(OC)c(OC)c4)CC3)c(F)cc2c1=O,103% (inactive)
2,CCOC(=O)CNC(=O)C1(NC(=O)CNC(=O)OCc2ccccc2)CCCC1,131% (inactive)
3,O=C(Nc1ccccc1)P(=O)(O)c1ccccc1,94.3% (inactive)
4,CN(C)c1ccc(/C=N/Nc2nnc3n2N=C(c2ccc(Cl)cc2)CS3)cc1,104% (inactive)
5,CCCCNC(=O)Oc1ccc(/C(=C(/C)Cc2ccc(OC)cc2)c2ccc(OCCN3CCCCCC3)cc2)cc1,69.2% (inactive)
6,C=C1C(=O)C2CCC1C2 (stereo not given),110% (inactive)
7,CC(COC(=O)c1ccccc1)N1CC2CCC(C1)O2 (stereo not given),103% (inactive)
8,CNCc1cccc2c1OCCOCCN(C)C(=O)CN(C)S(=O)(=O)c1ccc(cc1)-c1cnc(N)c(n1)C(=O)N2,-49.3% (active)
9,CC(=O)C(C(C)=O)c1nc2sc3cc(Cl)ccc3n2c(=N)c1C#N,41.7% (inactive)
10,Cc1c(Cl)cccc1NC(=O)CCCl,108% (inactive)
11,Cc1ccc(-c2cnc3sc4ccc(Cl)cc4n23)cc1,103% (inactive)
12,CCOC(=O)c1c2c(cn1Cc1ccccc1)-c1oncc1CC2,105% (inactive)
13,CCN(C(=O)c1ccc2c3c(cccc13)C=C2)c1ccccc1,84.3% (inactive)
14,CCCCC[C@H]1C/C=C2/C(=O)C=C[C@@H]2C/C=C\CCCC(=O)O[C@@H](CCCCC)C/C=C2/C(=O)C=C[C@@H]2C/C=C\CCCC(=O)O1,-27.8% (active)
15,CC(C)C(=O)OCCOc1ccc(C(C)(C)C)cc1,102% (inactive)
16,O=C(Nc1cc(=O)[nH]c(=O)[nH]1)C(Cl)Cl,98.5% (inactive)
17,COc1ccc(-c2ncnc3c2ncn3C/C=C/CCl)cc1,-3.89% (active) and 61.5% (inactive)
18,CN(C)c1ccc(N=C2C=CC(=O)C=C2)cc1,12.5% (inactive)
19,COc1ccc(C(=O)/C=C/c2sc(Cl)nc2Cl)cc1,-13.8% (active)
20,CNCCCn1c2c(c3ccc([N+](=O)[O-])cc3c1=O)C(=O)c1cc(OC)cnc1-2,-39.5% (active)
